# ALOX12 inhib = blocks human 12-lipoxygenase activity; P18054; purified 12-hLO, xylenol orange hydroperoxide absorbance; Potency, µM (doses to about 57.1 µM), for the others: top-dose activity change, negative = inhibition, actives largely listed as inhibitors; actives 0.12% (n = 150,000); AID 1452; active means well fitted inhibition curve with a large enough effect; inconclusive means small, poorly fitted or top-dose-only effect; further: potency means the concentration at half of the fitted maximal effect; nearly all actives have a fitted effect of over 55% in size
# Target sequence (P18054 whole entry, looked up): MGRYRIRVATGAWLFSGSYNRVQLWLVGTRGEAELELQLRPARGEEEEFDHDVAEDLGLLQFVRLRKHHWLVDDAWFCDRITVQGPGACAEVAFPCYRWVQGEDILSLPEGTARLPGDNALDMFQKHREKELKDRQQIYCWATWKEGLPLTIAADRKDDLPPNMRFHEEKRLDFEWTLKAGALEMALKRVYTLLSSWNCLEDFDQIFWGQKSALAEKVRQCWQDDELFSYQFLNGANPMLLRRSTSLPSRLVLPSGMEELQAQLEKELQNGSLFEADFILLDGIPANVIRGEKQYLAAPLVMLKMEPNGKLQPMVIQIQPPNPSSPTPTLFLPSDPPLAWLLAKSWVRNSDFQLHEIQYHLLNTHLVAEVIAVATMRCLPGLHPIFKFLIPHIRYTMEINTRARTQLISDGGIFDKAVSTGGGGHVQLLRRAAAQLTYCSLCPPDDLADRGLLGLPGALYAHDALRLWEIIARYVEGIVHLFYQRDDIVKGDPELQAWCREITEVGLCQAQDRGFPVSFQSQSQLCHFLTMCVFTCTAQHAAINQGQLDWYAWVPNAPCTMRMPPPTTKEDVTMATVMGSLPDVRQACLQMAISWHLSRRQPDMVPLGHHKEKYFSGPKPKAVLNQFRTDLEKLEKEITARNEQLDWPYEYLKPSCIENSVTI
#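 Lipoxygenase turnover measured by absorbance at 573 and 405 nm after Fe-XO development. Human 12hLO 150 nM, arachidonate 40 uM, pH 7.0 Hepes buffer with detergent; 15 min compound preincubation, 30 min reaction.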
# HPGD block = inhibitors of human 15-hydroxyprostaglandin dehydrogenase (HPGD). purified HPGD, NADH fluorescence kinetic, PGE2 substrate. Potency, µM, for the others: at the highest dose activity change, negative = inhibition, usual class: inhibitors. actives 4.3% (n = 150,000). AID 894; further: potency means the concentration at half of the fitted maximal effect
#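 NADH formation kinetics: reaction with 30 uM PGE2 and 1 mM NAD+ (final), 20 nM enzyme, Tris-HCl pH 8 with Tween 20, after 15 min compound preincubation at room temperature. Fluorescence change, last versus first of five reads.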
# PNC assembly inh = perinucleolar compartment assembly inhibition; PC3M PTB-GFP, PNC prevalence imaging, 16 h; stronger effect = lower value; activity change (PNC), negative = inhibition, % at 10 µM; actives 3.1% (n = 140,000); AID 2417;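 active means readout at or below -70, meaning at least 70% loss of cells showing the perinucleolar compartment, a nuclear body marking cancer cells; inconclusive means readout between -30 and a set limit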;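 further: plate controls were DMSO wells for no effect and camptothecin positive control wells for full effect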
#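 PC3M cells stably expressing PTB-GFP, 750–1000 cells/well, treated 16 h at 37 °C with compound (23 nl of library stock), in duplicate. After paraformaldehyde fixation and Hoechst stain, imaged at 20x; PNC prevalence scored by image analysis.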
# ALDH1A1 inh = ALDH1A1 (human) enzyme inhibition. P00352. Purified ALDH1A1, NADH fluorescence, propionaldehyde substrate. Potency, µM (top dose mostly 75.3 µM), for inactives: top-dose activity, negative = inhibition, most hits filed as inhibitors. actives 7.3% (n = 220,000). AID 1030;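 further: potency means the concentration at half of the fitted maximal effect; plate controls were no enzyme wells and a reference inhibitor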
# LMNA splice mod = changes lamin A minigene splicing in HeLa cells; HeLa LMNA splicing GFP/RFP minigene ratio, 48 h; AID 1487; Potency, µM (series often up to 46.1 µM), for inactives: at the top dose ratio change, negative = inhibition, actives largely listed as inhibitors; actives 0.01% (n = 200,000); active means well fitted inhibition curve with a large enough effect in the signal ratio, with a control signal flat, not every such curve was filed as active; inconclusive means small, poorly fitted or top-dose-only effect, or effect the other way, or a change in a side signal; the % refers to the signal ratio; further: potency means the concentration at half of the fitted maximal effect
#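 S3 HeLa stable clones carrying a lamin A-EGFP splicing minigene plus DsRed2 were seeded at 600 cells/well in Opti-MEM with 2% FBS, pin-dosed and incubated 48 h at 37°C. Acumen cytometry (488 nm) gave the GFP/RFP total-intensity ratio.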
# Starred values were filed as active, the others as inactive; ? = inconclusive; / = not tested or not shown; [ ] = remark or other dose. Sampled rows, rich in hits. Any-hit rate of the full collection: about 10%. Unless noted, the call rests on the fitted dose curve; in most records, active means well fitted inhibition curve with a large enough effect (not every such curve was filed as active); inconclusive means small, poorly fitted or top-dose-only effect, or another doubt; inactive means no such curve, though single readings can be large or run the other way. Unless noted, on the % scale 0 is the no-effect control and ±100 the full control effect.
SMILES,ALOX12 inhib,HPGD block,PNC assembly inh,ALDH1A1 inh,LMNA splice mod
O=C(NCc1ccc2c(c1)OCO2)c1cccc2c1C(=O)N(C1CCCCC1)C2,2%,-7%,1,1%,-8%
CCC(O)(CCN1CCCCC1)c1ccccc1 (configuration not stated),-7%,-5%,6,9%,-4%
O=S(=O)(Nc1cccc(S(=O)(=O)N2CCOCC2)c1)c1ccc(Cl)s1,/,/,/,-8%,?
N[C@@H](Cc1ccccc1)c1nnc2sc(SCc3ccccc3)nn12,-2%,28µM*,24,28µM*,-2%
c1ccc(Cn2nnc3c(NCC4CCCO4)ncnc32)cc1 (configuration not stated),-1%,-19%,29,?,-5%
CCCOc1ccccc1Cn1c(=O)oc2ccc(C)cc21,-10%,25µM*,?,?,7%
Cc1ccc(N/N=C(\Cc2nc3ccccc3[nH]2)c2ccccc2)cc1,-1%,?,0,10µM*,?
CCOC(=O)c1c(N)sc2c(OCC)c(Br)ccc12,-11%,-4%,40,1%,-9%
CC(C)(C)C(=O)NC(=S)Nc1sc2c(c1C(N)=O)CCC2,/,/,/,2µM*,?
CCOC(=O)c1cccnc1SCC(=O)Nc1ccc(C)cc1C,/,/,/,/,9%[46 µM]
O=C(Cn1cc(S(=O)(=O)Cc2cccc(Cl)c2)c2ccccc21)NCCc1ccccc1,/,/,/,/,27%[46 µM]
CCOC(=O)c1c(NC(=O)/C=C/C(=O)O)sc(C)c1-c1ccc(Cl)cc1,/,/,/,20µM*,?
CCOc1ccc(OCCN2C(=O)NC3(CCCc4ccccc43)C2=O)cc1 (configuration not stated),-5%,-16%,?,-11%,?
CCN(CC(=O)NCc1ccc(F)cc1)CC(=O)Nc1ccc(S(=O)(=O)N2CCCC2)cc1,/,/,/,11µM*,-11%[46 µM]
COc1ccccc1/C=N/N1C(=O)C2C3C=CC(CC3)C2C1=O (configuration not stated),/,/,/,7.1µM*,/
COc1cc2c(cc1OC)C(=O)OC2,6%,-17%,/,8%,-8%
FC(F)(F)c1ccc(-c2noc(CN3CCCN(C4CCCCC4)CC3)n2)cc1,/,/,/,6%,19%[46 µM]
Cc1cc(C)c(S(=O)(=O)Nc2ccc3c(c2)CCC3)c(C)c1,-13%,-21%,-89*,-4%,?
O=C(c1ccc2c(c1)OCO2)[C@@H]1[C@@H]2C(=O)N(C3CCCCC3)C(=O)[C@@H]2C2c3ccccc3C=CN21 (some centres not stated),-24%,-14%,-1,3.5µM*,?
O=C(N=Nc1c(O)n(Cc2ccccc2)c2ccccc12)c1cc2ccccc2cc1O,-2%,-17%,3,18%,?
O=C(Nc1ccccc1OCc1cc(=O)n2ccccc2n1)Nc1ccccc1C(F)(F)F,/,/,/,/,-7%[46 µM]
Cc1ccc(C)c(Cn2cnc3c(cnn3C(C)(C)C)c2=O)c1,-8%,22µM*,-1,?,2%
O=C(COC(=O)Cn1c(C(F)(F)F)nc2ccccc21)Nc1ccc2c(c1)OCCO2,-2%,1%,-8,-18%,9%
CC(C)Oc1ccc(C(=O)N(Cc2ccco2)c2ccccn2)cc1,/,/,/,/,7%[46 µM]
CCOC(=O)c1c(NC(=O)CC(C)C)sc(C(C)=O)c1C,-1%,-15%,-100*,?,?
SMILES,ALOX12 inhib,HPGD block,PNC assembly inh,ALDH1A1 inh,LMNA splice mod
COc1ncc2nc(-c3cn(C)c4ccccc34)c(=O)n(CCc3ccccc3)c2n1,/,/,/,15%,-6%
NC(=O)NCC(N)C(=O)O (configuration not stated),8%,-8%,/,6%,-6%
CC(C)c1cc(NC(=O)CSc2nnc(-c3ccccc3F)n2C)on1,-3%,-1%,-100*,?,5%
CC(C)(C)c1ccc(C(=O)N2CCNCC2)cc1,2%,?,20,9%,-4%
C=CCn1c(NC(=O)CC)c(C(=O)OCC)sc1=S,2%,20µM*,1,?,9%
CN(C(=O)c1cccc(COc2ccc(Cl)cc2Cl)c1)c1ccccc1,-2%,18µM*,27,?,-29%
c1nc(N2CCC3(CC2)OCCO3)c2[nH]cnc2n1,-1%,-5%,-113*,15%,-10%
COc1cc(/C=N/NC(=O)c2ccc3nc[nH]c3c2)cc(OC)c1OC,/,/,/,-3%,/
O=C(CCCn1c(=S)[nH]c2ccc(Br)cc2c1=O)NCC1CCCO1 (configuration not stated),3%,7.1µM*,15,1.4µM*,-7%
CC(C)=C1C(=O)NN(c2ccc(C)c(Cl)c2)C1=O,-27%,16µM*,-18,10%,-3%
O=C1N2CCCc3cccc(c32)C12Nc1ccccc1S2 (configuration not stated),-21%,-17%,10,14µM*,-14%
O=S(=O)(NCc1ccco1)c1ccc(S(=O)(=O)N2CCCC2)cc1,/,/,/,8.9µM*,/
COc1ccc(NC(=O)c2cc3c(s2)CCC3)cc1S(=O)(=O)N1CCOCC1,-3%,-19%,21,0.56µM*,?
O=C(NCCO)c1cc2cc(Cl)cc(Cl)c2oc1=O,/,/,/,?,-9%[46 µM]
O=C(COc1ccc(C(=S)N2CCOCC2)cc1Cl)Nc1ccccc1Cl,/,/,/,18µM*,/
CC1OCC23CC[C@@]4(C)CCC(C)(C)C[C@H]4[C@]2(C)CCC12C3CC[C@@]1(C)C2C(=O)CC(=O)[C@@H]1C (some centres not stated),/,-1%,/,9%,/
CC(=O)c1c(C)[nH]c(C(=O)NCc2ccccn2)c1C,3%,-6%,23,3%,13%
Cc1cccc(Nc2ncnc3c2cnn3C)c1C,/,/,/,/,-6%[46 µM]
O=C(CSC(=S)N1CCCCC1)c1ccccc1,/,/,/,32µM*,/
CC(C)OCCCNc1ncc2c(n1)CC(c1cccs1)CC2=O (configuration not stated),/,/,/,-1%,/
NC(=O)c1ccc(SCC(=O)NC2CCCCC2)c([N+](=O)[O-])c1,/,/,/,3%,9%[9.22 µM]
COc1ccc(C(=S)N2CCCCCC2)cc1,-8%,16µM*,?,?,-7%
O=c1c(-c2cc(F)cc(F)c2)nc2cnc(N3CCOCC3)nc2n1-c1ccccc1,-4%,?,/,?,/
COc1ccc(C2C(C(=O)NCC3CCCO3)CCC(=O)N2c2ccc3c(c2)OCO3)cc1 (configuration not stated),4%,5%,18,14µM*,10%
O=C(CSc1nccc(=O)[nH]1)c1ccco1,/,/,/,-7%,-6%[46 µM]
O=C(O)Cc1cc(Cl)ccc1O,-6%[11.4 µM],-7%,/,5%[13.5 µM],/
COc1ccc(CC(=O)N2CC(C)CC(C)C2)cc1 (configuration not stated),14%,28µM*,57,?,22%
O=C(CNC1CCCCCC1)Nc1ccc(N2CCCC2)cc1,2%,4%,0,7%,-8%
Cc1ccc(NCc2nnc(SCC(=O)c3ccccc3)n2Cc2ccco2)c(C)c1,-21%,-21%,?,10µM*,-1%

# Bioassay records deposited in PubChem BioAssay by National Center for Advancing Translational Sciences (NCATS).
